The values below come from PubChem BioAssay (NCATS).

Results filed as inconclusive are left out. Calls of active or inactive are those of the source. Unless noted, the call rests on the fitted dose curve; in most records, active means well fitted curve in the direction sought with a large enough effect; inconclusive means small, poorly fitted or top-dose-only effect, or another doubt; inactive means no such curve, though single readings can be large; an effect the other way counts as inactive or inconclusive.

The target in test [1] is Lysosomal acid glucosylceramidase (Homo sapiens) (UniProt P04062). Kind of test: Glucocerebrosidase-p2 (AID 348; in the data active means potency below about 10 µM; further: potency means the concentration at half of the fitted maximal effect). Particulars: purified GBA, blue fluorogenic substrate, 40 min. A digest of the protocol: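 Normal human glucocerebrosidase (0.2 nM) with blue fluorogenic substrate (80 uM final) in citrate/phosphate pH 5.9 with 10mM sodium taurocholate, 0.01% tween-20; 40 min RT, NaOH/glycine stop; fluorescence Ex 365/Em 440; AC50 from a titration from 0.6 nM upwards.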
Chain of Lysosomal acid glucosylceramidase (Homo sapiens) (P04062 whole entry, looked up): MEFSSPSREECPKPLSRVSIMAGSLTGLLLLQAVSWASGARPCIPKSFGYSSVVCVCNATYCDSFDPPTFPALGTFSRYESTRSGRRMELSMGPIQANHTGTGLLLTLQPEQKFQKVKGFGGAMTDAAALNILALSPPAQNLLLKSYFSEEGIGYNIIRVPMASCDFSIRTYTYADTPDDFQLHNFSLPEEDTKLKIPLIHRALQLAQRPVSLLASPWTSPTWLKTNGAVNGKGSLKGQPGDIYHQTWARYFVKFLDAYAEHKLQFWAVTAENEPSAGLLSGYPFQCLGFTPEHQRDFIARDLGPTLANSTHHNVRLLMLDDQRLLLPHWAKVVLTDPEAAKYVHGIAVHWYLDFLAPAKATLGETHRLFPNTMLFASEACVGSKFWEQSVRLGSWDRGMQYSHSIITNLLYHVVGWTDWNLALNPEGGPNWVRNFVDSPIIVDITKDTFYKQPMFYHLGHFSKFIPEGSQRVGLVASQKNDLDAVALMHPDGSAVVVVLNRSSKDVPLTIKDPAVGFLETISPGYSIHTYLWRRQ

A short description of test [2]: AP1 Signaling Pathway (AID 357; active means well fitted curve in either direction with a large enough effect, not every such curve was filed as active;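 further: ME-180 reporter cells stimulated with EGF at its EC50 level; on the % scale 0 is the no-effect control and ±100 the full control effect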). Particulars: ME-180 AP-1-bla reporter, EGF-induced, beta-lactamase ratio, 5 h; at 7.69 µM (top of the series) unless noted. A digest of the protocol: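 AP-1-bla ME-180 cells, Opti-MEM + 0.5% dialyzed FBS, plated overnight 37 °C. Cpd titration + EC50 EGF, 5 h 37 °C. CCF4 2.5 h RT; ex 405, em 460/530 ratio → %activity, AC50.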
A short description of test [3]: NFAT Signaling Pathway (AID 444; active means well fitted curve in either direction with a large enough effect, not every such curve was filed as active;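 further: carbachol stimulus at about its EC50 of 1 µM final; on the % scale 0 is the no-effect control and ±100 the full control effect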). Particulars: Jurkat NFAT-bla M1, carbachol, beta-lactamase ratio, 5 h; at 7.69 µM (top of the series) unless noted. The procedure, abridged: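 Jurkat cells with NFAT-driven β-lactamase reporter and co-expressed M1 receptor, stimulated with carbachol (final 1 uM, ~EC50), compound titration, 5 h at 37 °C. CCF4 loaded 1 h at RT; 460/530 nm ratio gave %activity and AC50.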

A short description of test [4]: Stat Signaling Pathway (AID 446; active means well fitted curve in either direction with a large enough effect, not every such curve was filed as active;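 further: ME-180 cervical cancer cells given 40 pM IL-6 alongside compound; SIE-controlled beta-lactamase reporter measured as 460/530 nm FRET emission ratio; on the % scale 0 is the no-effect control and ±100 the full control effect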). Particulars: ME-180 (cervical carcinoma) SIE beta-lactamase reporter, IL-6 stimulated, 5 h; at 7.69 µM (top of the series) unless noted. A digest of the protocol: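 Compound effects on IL-6-induced STAT reporter activity were measured in ME-180 cells. After overnight culture, cells were co-treated with 40 pM IL-6 for 5 hrs before beta-lactamase substrate loading at room temperature.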

Test [5] concerns the target Glucocorticoid receptor (Homo sapiens) (UniProt P04150). Kind of test: GR-GFP Redistribution (AID 450;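 active means compounds whose dose series gives a full or clear partial fitted curve of increased nuclear translocation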; further: potency means the concentration at half of the fitted maximal effect). Particulars: U2OS GR-GFP nuclear translocation, laser cytometry, 2 h.
Test [6] shares this target. Kind of test: GR-EFC Redistribution (AID 451; calls by dose curve; further: potency means the concentration at half of the fitted maximal effect). Particulars: CHO-K1 GR-EFC translocation, beta-gal luminescence, 2 h. The procedure, abridged: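 CHO-K1 cells expressing nuclear EA and GR-ED fragments of b-gal; compounds titrated up to 46 uM final, 2 h at 37 C. GR nuclear translocation read as complemented b-gal luminescence after 1 h RT detection.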
For test [7], the target named is Mitogen-activated protein kinase 10 (Mus musculus) (UniProt Q61831). In words: JNK3 AlphaScreen Assay (AID 530; active means well fitted curve in either direction with a large enough effect, not every such curve was filed as active;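 further: kinase came from lysate of stimulated human HepG2 cells; signal reports phosphorylation of biotinylated GST-cJun 1-79 at Ser73 with 10 µM ATP; on the % scale 0 is the no-effect control and ±100 the full control effect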). Particulars: JNK3 lysate, c-Jun phosphorylation; series mostly up to 57.1 µM. A digest of the protocol:
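Activity was read by AlphaScreen after JNK3-containing HepG2 lysate (cytokine pre-activated) phosphorylated biotinylated GST-cJun with 10 uM ATP at room temperature. Phospho-Ser73 cJun antibody with Protein-A acceptor beads provided detection.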
Background: In Alpha technology, singlet oxygen from a donor bead excites a nearby acceptor bead.

In test [8] the target is 3',5'-cyclic-AMP phosphodiesterase 4B (Homo sapiens) (UniProt Q07343). In words: qHTS Assay for Inhibitors of PDE-IV (AID 607; active means well fitted activation curve with a large enough effect in the main read-out, with a control signal flat, not every such curve was filed as active; further: % of control where 0% means no effect). The note with it: HEK293 ACTOne CNG channel cells, membrane potential fluorescence; series mostly up to 22.9 µM. A digest of the protocol: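 ACTOne HEK293 cells carry a modified cAMP-gated CNG channel and express endogenous PDE4; plated 1000 cells/well, compounds up to 22.9 uM final. Membrane-potential dye fluorescence (ex 535/em 590) was read; parental cells received 10 uM forskolin + 100 uM RO 20-1724.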
Chain of 3',5'-cyclic-AMP phosphodiesterase 4B (Homo sapiens) (Q07343 whole entry, looked up): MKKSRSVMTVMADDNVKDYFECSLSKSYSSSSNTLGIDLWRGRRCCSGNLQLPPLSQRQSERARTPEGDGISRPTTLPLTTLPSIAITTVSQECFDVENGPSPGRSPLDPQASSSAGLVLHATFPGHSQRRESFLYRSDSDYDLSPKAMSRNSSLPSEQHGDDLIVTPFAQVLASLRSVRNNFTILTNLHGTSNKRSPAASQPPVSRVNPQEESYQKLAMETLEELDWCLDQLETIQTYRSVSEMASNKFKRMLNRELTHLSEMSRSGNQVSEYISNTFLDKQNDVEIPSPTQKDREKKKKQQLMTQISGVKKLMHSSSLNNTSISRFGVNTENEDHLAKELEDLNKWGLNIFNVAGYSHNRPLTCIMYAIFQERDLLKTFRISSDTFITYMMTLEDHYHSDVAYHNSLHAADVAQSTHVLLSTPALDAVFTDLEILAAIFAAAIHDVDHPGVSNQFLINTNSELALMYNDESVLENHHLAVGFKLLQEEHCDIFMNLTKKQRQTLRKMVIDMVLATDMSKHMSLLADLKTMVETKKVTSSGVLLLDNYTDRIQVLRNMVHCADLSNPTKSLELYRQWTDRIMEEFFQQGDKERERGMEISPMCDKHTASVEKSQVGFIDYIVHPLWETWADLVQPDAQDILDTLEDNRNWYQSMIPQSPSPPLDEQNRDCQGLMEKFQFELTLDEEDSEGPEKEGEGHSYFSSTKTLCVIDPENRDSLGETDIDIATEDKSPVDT
A general note: qHTS replaces the single test concentration by a dilution series.

The nature of test [9]: qHTS Assay for Lipid Storage Modulators (AID 1519; calls by dose curve). The note with it: Drosophila S3 cells, BODIPY lipid droplet/cell ratio, laser cytometry, cells loaded with oleic acid; for activity change, negative = inhibition: at 57.5 µM (top of the series). The procedure, abridged: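 Cells seeded at 5,000 per well were treated with compounds over a concentration series and loaded with oleic acid (400 uM, as added). Lipid droplet fluorescence (488 nm excitation, 500-530 nm channel) was read by laser-scanning cytometry and normalized to 20 uM Triacsin C.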

Test [10] concerns the target Dual specificity protein kinase CLK4 (Homo sapiens) (UniProt Q9HAZ1). Kind of test: qHTS Assay for Inhibitors of CDC-like Kinase 4 (Kinase-Glo Assay) (AID 1770). Further: on the % scale 0 is the no-effect control and ±100 the full control effect; nearly all actives have a fitted effect of over 65% in size. Particulars: recombinant Clk4, Kinase-Glo ATP depletion luminescence; series mostly up to 66.7 µM. A digest of the protocol: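 25 nM Clk4 with 100 uM RS repeat peptide and 1 uM ATP (final) in Tris pH7.5, 10 mM MgCl2, 4.5 h at room temperature. Remaining ATP measured by Kinase-Glo luciferase luminescence.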

For test [11] the target is unchanged. In words: qHTS Assay for Inhibitors of CDC-like Kinase 4 (ADP-Glo Assay) (AID 1771). Further: on the % scale 0 is the no-effect control and ±100 the full control effect; nearly all actives have a fitted effect of over 70% in size. Particulars: recombinant CLK4, ADP-Glo luminescence; series mostly up to 80 µM. The procedure, abridged: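 Compounds are pin-transferred onto substrate mix (100 uM RS peptide, 1 uM ATP), then 25 nM Clk4 is added. After 1 hr at room temperature, ADP-Glo reagent runs 45 min, detection reagent 30 min, then luminescence is read.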

Test [12] shares this target. Kind of test: qHTS Assay for Inhibitors of CDC-like Kinase 4 (ADP-FP Assay) (AID 1795). Further: on the % scale 0 is the no-effect control and ±100 the full control effect; nearly all actives have a fitted effect of over 60% in size. Particulars: Transcreener ADP fluorescence polarization; series mostly up to 50 µM. The procedure, abridged:
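Recombinant Clk4 (6.25 nM) phosphorylated 100 uM RS repeat peptide with 1 uM ATP in 25 mM Tris pH 7.5, 10 mM MgCl2, 0.5 mM EGTA, 2.5 mM DTT, 0.01% Triton X-100 for 1 h. ADP was detected by Transcreener ADP2 competitive fluorescence polarization after 30 min at room temperature.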

Test [13] concerns the target Ubiquitin carboxyl-terminal hydrolase 1 (Homo sapiens) (UniProt O94782). In words: Inhibitors of USP1/UAF1: Pilot qHTS (AID 504865).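 Further: rhodamine fluorescence freed from ubiquitin-rhodamine substrate followed over time; top concentration of the series differs between compounds; on the % scale 0 is the no-effect control and ±100 the full control effect; nearly all actives have a fitted effect of over 35% in size.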 The note with it: purified USP1/UAF1, Ub-rhodamine cleavage fluorescence; series mostly up to 54.9 µM. The procedure, abridged: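 USP1/UAF1 complex at 1 nM preincubated 15 min at room temperature with compound, then Ub-Rho substrate added at 150 nM final. Fluorescence (480/540 nm) read kinetically in 50 mM HEPES pH 7.8, 0.5 mM EDTA, 1 mM TCEP, 0.1 mg/ml BSA, 0.01% Tween-20.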

The nature of test [14]: Primary qHTS for small molecule stabilizers of the endoplasmic reticulum resident proteome: Secreted ER Calcium Modulated Protein (SERCaMP) assay (AID 1508630). Further: on the % scale 0 is the no-effect control and ±100 the full control effect. The note with it: SH-SY5Y GLuc-SERCaMP (Gaussia luciferase released on ER calcium loss) secretion, thapsigargin, luminescence; series mostly up to 38.4 µM. A digest of the protocol: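 The SH-SY5Y reporter protocol was run at 3 concentrations up to 38.3 uM (primary) or 11 concentrations (follow-up): 16 h compound, 100 nM thapsigargin for 4 h, then extracellular luciferase luminescence.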

The target of test [15] is Cytochrome P450 1A2 (Homo sapiens) (UniProt P05177). Kind of test: p450-cyp1a2 (AID 410; calls by dose curve; further: potency means the concentration at half of the fitted maximal effect). The note with it: recombinant CYP1A2, luciferin-ME demethylation, luminescence; series mostly up to 57 µM. The procedure, abridged:
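O-Demethylation of luciferin 6' methyl ether by human CYP1A2 is monitored as luciferase luminescence. Substrate sits at Km (100uM); enzyme is 20nM. Values are scaled to 57 uM furafylline as maximal inhibition.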

Test [16] deals with Cytochrome P450 3A4 (Homo sapiens) (UniProt P08684). In words: qHTS Assay for Inhibitors and Substrates of Cytochrome P450 3A4 (AID 884). Further: nearly all actives have a fitted effect of over 50% in size. Further: potency means the concentration at half of the fitted maximal effect. Particulars: recombinant CYP3A4, Luciferin-PPXE luminescence; series mostly up to 57.1 µM. A digest of the protocol: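 Luminescent readout of luciferin produced by CYP3A4 (20 nM) dealkylation of Luciferin-PPXE, 25 uM (its KM). NADPH-driven reaction ran 60 min at RT after 10 min compound preincubation; data scaled to 57 uM ketoconazole as 100% inhibition.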
Chain of Cytochrome P450 3A4 (Homo sapiens) (P08684 whole entry, looked up): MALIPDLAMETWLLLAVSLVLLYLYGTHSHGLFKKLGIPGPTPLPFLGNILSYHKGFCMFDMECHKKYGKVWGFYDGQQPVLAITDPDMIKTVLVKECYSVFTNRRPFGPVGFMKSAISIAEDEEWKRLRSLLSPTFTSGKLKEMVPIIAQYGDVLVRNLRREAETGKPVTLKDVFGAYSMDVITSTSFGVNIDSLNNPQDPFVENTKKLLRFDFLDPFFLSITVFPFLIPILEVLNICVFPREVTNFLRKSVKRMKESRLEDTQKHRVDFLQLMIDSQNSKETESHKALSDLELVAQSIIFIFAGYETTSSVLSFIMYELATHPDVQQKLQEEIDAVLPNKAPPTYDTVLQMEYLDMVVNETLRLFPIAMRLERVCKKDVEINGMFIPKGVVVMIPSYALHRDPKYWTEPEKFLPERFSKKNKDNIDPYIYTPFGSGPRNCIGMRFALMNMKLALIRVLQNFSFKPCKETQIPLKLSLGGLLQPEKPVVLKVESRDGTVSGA

The target is the same in test [17]. In words: qHTS Assay for Activators of Cytochrome P450 3A4 (AID 885). Further: nearly all actives have a fitted effect of over 65% in size. The note with it: recombinant CYP3A4, Luciferin-PPXE luminescence, 60 min; series mostly up to 57.1 µM. The procedure, abridged:
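CYP3A4 activity: Luciferin-PPXE O-dealkylation, 25uM substrate, 200mM KPO4, RT throughout. Read-out is luciferase luminescence; higher values reflect activation.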

The mark [18] stands for this setting: measured here: cell count channel max response.
Setting [19] is: measured here: lipid channel max response.

Chain of Cytochrome P450 1A2 (Homo sapiens) (P05177 whole entry, looked up): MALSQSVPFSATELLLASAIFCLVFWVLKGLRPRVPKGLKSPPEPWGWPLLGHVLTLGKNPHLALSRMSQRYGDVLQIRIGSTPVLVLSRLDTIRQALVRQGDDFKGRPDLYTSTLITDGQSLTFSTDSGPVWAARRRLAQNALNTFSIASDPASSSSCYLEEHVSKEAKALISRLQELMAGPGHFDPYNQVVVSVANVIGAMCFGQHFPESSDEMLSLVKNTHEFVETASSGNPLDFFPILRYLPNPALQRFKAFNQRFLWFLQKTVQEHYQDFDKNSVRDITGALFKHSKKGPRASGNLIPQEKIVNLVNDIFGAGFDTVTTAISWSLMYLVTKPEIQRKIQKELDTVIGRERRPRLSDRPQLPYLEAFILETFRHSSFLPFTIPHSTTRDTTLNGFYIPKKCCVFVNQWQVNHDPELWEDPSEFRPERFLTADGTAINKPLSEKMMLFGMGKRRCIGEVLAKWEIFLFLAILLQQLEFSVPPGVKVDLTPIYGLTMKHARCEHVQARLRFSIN
Chain of Glucocorticoid receptor (Homo sapiens) (P04150 whole entry, looked up, the tested form may be a part): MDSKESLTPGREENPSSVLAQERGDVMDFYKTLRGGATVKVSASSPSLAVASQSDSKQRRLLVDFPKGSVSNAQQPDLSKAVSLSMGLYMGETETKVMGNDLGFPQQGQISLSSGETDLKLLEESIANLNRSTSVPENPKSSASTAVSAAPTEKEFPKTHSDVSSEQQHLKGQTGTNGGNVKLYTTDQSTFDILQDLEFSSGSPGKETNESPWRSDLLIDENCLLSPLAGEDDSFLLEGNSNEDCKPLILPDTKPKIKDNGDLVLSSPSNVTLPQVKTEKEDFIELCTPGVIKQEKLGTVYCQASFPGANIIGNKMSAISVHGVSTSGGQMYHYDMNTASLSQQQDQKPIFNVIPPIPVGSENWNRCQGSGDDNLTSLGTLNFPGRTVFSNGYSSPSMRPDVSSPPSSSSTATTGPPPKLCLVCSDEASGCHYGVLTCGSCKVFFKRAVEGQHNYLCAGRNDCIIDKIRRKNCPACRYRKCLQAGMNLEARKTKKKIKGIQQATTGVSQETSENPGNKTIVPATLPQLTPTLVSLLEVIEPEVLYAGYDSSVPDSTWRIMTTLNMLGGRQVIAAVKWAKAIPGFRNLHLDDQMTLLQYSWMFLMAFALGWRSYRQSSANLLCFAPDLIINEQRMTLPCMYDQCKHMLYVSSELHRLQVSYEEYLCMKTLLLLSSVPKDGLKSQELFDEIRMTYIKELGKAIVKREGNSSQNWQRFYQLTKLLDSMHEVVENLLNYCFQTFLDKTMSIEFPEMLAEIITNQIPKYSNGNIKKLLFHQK
Chain of Ubiquitin carboxyl-terminal hydrolase 1 (Homo sapiens) (O94782 whole entry, looked up): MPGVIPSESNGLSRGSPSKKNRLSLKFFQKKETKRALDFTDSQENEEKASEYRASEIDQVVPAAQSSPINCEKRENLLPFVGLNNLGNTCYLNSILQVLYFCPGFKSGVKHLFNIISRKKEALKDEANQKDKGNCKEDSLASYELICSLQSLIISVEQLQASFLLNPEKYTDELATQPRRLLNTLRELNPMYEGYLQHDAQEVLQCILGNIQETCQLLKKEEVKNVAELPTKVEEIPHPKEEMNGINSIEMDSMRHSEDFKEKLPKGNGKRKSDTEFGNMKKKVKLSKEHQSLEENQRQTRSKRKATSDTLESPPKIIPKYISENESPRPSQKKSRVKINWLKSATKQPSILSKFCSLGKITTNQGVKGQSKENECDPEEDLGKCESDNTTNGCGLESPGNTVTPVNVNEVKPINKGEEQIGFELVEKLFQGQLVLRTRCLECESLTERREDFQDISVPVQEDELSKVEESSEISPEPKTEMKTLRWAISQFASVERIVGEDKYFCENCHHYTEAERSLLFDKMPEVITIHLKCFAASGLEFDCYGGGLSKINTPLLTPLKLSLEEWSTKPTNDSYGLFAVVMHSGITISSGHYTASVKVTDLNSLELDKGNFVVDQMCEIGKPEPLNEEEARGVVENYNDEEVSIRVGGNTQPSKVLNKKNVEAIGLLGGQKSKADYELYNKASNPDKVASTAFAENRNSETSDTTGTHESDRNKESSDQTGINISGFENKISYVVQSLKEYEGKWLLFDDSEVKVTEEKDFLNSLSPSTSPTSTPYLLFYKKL
Chain of Dual specificity protein kinase CLK4 (Homo sapiens) (Q9HAZ1 whole entry, looked up): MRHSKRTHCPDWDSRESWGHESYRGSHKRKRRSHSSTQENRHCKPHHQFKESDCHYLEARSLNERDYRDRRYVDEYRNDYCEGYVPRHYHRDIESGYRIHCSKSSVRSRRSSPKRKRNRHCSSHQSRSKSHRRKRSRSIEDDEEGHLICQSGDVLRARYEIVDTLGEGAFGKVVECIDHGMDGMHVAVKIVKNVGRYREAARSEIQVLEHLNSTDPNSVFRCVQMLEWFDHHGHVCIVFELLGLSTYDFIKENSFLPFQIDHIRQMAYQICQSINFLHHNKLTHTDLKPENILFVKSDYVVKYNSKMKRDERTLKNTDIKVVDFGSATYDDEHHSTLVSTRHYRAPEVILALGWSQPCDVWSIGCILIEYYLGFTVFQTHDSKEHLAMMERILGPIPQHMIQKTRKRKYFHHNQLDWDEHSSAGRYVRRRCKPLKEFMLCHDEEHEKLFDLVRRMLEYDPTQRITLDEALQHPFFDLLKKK

Consider `CCNc1ncc2nc(-c3ccc(Cl)cc3)c(=O)n(CCC#N)c2n1`, for which the values for the Potency in test [1], in test [5] and in test [6] were > 11.4 µM (inactive), > 9.22 µM (inactive) and > 46 µM (inactive), respectively. The activity change, negative = inhibition was 8.5% (inactive) in test [2], -14.8% (inactive) in test [3] and 8.4% (inactive) in test [9]. Besides, in test [4], the activity, negative = inhibition is 14.5% (inactive). Moreover, the compound was called inactive in test [7]. The Potency result in test [8], in test [10], in test [11], in test [12], in test [13] and in test [14] was “inactive” in each case. Besides, the results for the max response in test [9] (setting [18]) and in [9] (setting [19]) were 15.3% and 24.2%, respectively.
Turning to `Cn1c(=O)c(-c2ccc(Cl)cc2)nc2cnc(Nc3ccccc3)nc21`, the Potency in test [1] is > 11.4 µM (inactive); in test [5], > 9.22 µM (inactive); in [6], > 46 µM (inactive). The activity change, negative = inhibition in test [2] was -22.9% (inactive); in test [3], -8.39% (inactive); in test [9], -14.5% (inactive). Also, in test [4], the activity, negative = inhibition is -6.29% (inactive). In addition, the call in test [7] was inactive. Further, the Potency entry in [8], in test [10], in [11], in test [12], in [13] and in [14] was “inactive” each time. The values for the max response in test [9] (setting [18]) and in test [9] (setting [19]) were 23.4% and -1.32%, respectively.
As to `CN(C)c1ncc2nc(-c3ccc(F)cc3)c(=O)n(C[C@H]3CCCO3)c2n1`, the values for the Potency in test [1], in test [15] and in test [5] were > 11.4 µM (inactive), 2.51 µM (active) and > 9.22 µM (inactive), respectively. In addition, the activity change, negative = inhibition was 26.6% (inactive) in test [2], 26.7% (inactive) in test [3] and -2.2% (inactive) in test [9]. Also, the result in test [7] was inactive. Moreover, the Potency result in test [8], in test [10], in [11], in test [12], in test [13] and in test [14] was “inactive” in each case. Besides, the max response in test [9] (setting [18]) worked out at 12.6%; in test [9] (setting [19]) it was 6.86%.
Consider `COCCNc1ncncc1-c1ccccc1OC`, for which the Potency in [1] is > 11.4 µM (inactive); in [5] it was > 46 µM (inactive); in test [6], > 46 µM (inactive). In addition, the results for the activity change, negative = inhibition in test [2], in test [3] and in test [9] were 0.174% (inactive), 6.41% (inactive) and 4.36% (inactive), respectively. In [4], the activity, negative = inhibition is 16.6% (inactive). Moreover, the compound was classed as inactive in [7]. In addition, the Potency result in test [8], in test [10], in test [11], in test [12], in [13] and in test [14] was “inactive” in each case. Also, the figures for the max response in [9] (setting [18]) and in test [9] (setting [19]) were 20.6% and 16.6%, respectively.
Take `CN1CCN(c2ncc3nc(-c4ccc(Cl)cc4)c(=O)n(Cc4cccs4)c3n2)CC1`: the Potency in test [1] was > 11.4 µM (inactive); in test [15], 10 µM (active); in [5], > 9.22 µM (inactive); in [6], > 46 µM (inactive). Further, the activity change, negative = inhibition was 140% [activator] (active) in test [2] and 0.387% (inactive) in test [9]. Further, the Potency entry in [8], in [16], in test [10], in test [11], in [12] and in test [13] was “inactive” throughout. In addition, the Potency entry in test [14] is “inactive”. For the same compound, the max response in [9] (setting [18]) was determined as 19.7%; in [9] (setting [19]), 16.2%.
For `CN(Cc1ccco1)c1ncncc1-c1cccc(C#N)c1`, the Potency is > 11.4 µM (inactive) in test [1]; 12.6 µM (active) in test [15]; > 46 µM (inactive) in [5]; > 46 µM (inactive) in test [6]; 7.94 µM (active) in test [16]. In addition, the activity change, negative = inhibition in [2] is 21.3% (inactive); in [9], 5.47% (inactive). Besides, in test [4], the activity, negative = inhibition was 7.25% (inactive). Further, the call in [7] was inactive. The Potency entry in test [8], in test [17], in test [10], in test [11], in test [12] and in test [13] was “inactive” each time. Also, in [14], the Potency result was “inactive”. In addition, the max response in [9] (setting [18]) stood at 14.4%; in [9] (setting [19]), 17.8%.
